# Over roughly 110,000 compounds, “z-score” has its median near -0.1; the highest 2% begin near 2. What follows is part of a selection rich in the highest values, with near analogues and random picks from the rest. The source made the active and inactive calls.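 The calls were made as follows: active = z-score in the third read window above 3 or below -3; inactive = the rest.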
# Target: Metabotropic glutamate receptor 8 (Rattus norvegicus) (UniProt P70579)
# Test: mGluR8 Gi/Go-coupled signaling modulation – cell-based, rat, thallium flux, HTS, primary screen (AID 488969)
# Settings: HEK293 rat mGluR8, GIRK (G protein-gated inwardly rectifying potassium channel) thallium flux, FluoZin2; at 10 µM; stronger effect = higher value; submaximal glutamate (EC20) added with thallium
# Metabotropic glutamate receptor 8 (Rattus norvegicus), sequence (P70579 whole entry, looked up): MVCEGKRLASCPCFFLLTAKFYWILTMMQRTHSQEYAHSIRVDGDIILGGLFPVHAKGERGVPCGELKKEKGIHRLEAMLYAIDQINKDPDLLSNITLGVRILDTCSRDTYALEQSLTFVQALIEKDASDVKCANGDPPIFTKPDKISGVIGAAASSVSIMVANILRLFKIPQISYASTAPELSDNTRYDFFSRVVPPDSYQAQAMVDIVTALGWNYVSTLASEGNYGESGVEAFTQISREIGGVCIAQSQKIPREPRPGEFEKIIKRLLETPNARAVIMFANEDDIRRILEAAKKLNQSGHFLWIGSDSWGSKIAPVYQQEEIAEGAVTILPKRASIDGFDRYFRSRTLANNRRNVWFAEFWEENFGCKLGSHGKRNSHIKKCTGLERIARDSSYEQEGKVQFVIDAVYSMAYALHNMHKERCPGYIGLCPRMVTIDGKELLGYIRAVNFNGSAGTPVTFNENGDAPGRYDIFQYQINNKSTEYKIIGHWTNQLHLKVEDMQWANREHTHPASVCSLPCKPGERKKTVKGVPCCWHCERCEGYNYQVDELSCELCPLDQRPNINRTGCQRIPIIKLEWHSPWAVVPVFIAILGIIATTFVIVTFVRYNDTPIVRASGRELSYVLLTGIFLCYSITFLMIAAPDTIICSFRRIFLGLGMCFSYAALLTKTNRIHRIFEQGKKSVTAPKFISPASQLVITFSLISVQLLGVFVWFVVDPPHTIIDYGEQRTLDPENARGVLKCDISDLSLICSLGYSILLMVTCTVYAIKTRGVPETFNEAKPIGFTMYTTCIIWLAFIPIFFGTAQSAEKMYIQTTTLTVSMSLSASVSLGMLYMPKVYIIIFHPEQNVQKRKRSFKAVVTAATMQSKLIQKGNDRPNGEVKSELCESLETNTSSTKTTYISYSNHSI
row,SMILES,z-score
1,COc1ccc(OCCCN2CCCCCC2)cc1,8.02 (active)
2,Cc1ccc(-c2nc3ncccn3c2NC(=O)C2CC2)cc1,0.268
3,CCOC(=O)c1[nH]c(C)c(/C(O)=C2\C(=O)C(=O)N(CCCN(C)C)C2c2cccnc2)c1C (stereo not drawn),-0.333
4,O=c1oc(-c2ccc(Br)o2)nc2ccccc12,5.63 (active)
5,Cc1ccc(CNC(=O)c2ccc3c(=O)n(CCCN4CCCC4=O)c(=S)[nH]c3c2)cc1,-0.167
6,Nc1ccc(-n2cnc3cc([N+](=O)[O-])ccc32)cc1,-0.118
7,Cn1c(=O)c(NCCO)c2c3c(cccc31)C(=O)c1ccccc1-2,-2.23
8,CCc1nc(NCc2ccco2)c2oc3ccccc3c2n1,-0.48
9,C=CCN(CC=C)S(=O)(=O)c1ccc(NC(=S)NC(=O)/C=C/c2ccc(C)cc2)cc1,-0.0815
10,CCCC(=O)Nc1cccc(NC(=S)NC(=O)C(C)Oc2ccc(Cl)cc2Cl)c1 (stereo not drawn),-0.0105
11,COc1ccc(Cn2c(-c3ccco3)nc3oc4ccccc4c(=O)c3c2=O)cc1,0.403
12,CC(=O)c1cccc(N(CC(=O)Nc2ccc(F)cc2)S(C)(=O)=O)c1,2.52
13,Nc1nc(CSC(=S)N2CCOCC2)nc(Nc2ccccc2)n1,2.25
14,CC(=O)NCCn1c(SCC(=O)NCC2CCCO2)nc2ccccc2c1=O (stereo not drawn),0.564
15,Cc1cccc(/C=C2\CS/C(=C\c3cccc(C)c3)C2=O)c1,-0.0758
16,CC(C)NC(=O)c1ccccc1N(Cc1ccccc1)S(C)(=O)=O,0.373
17,CC(C)COP(=O)(OCC(C)C)C(Nc1ccccc1)c1ccc2c(c1)OCO2 (stereo not drawn),-0.389
18,CCOC(=O)c1c(C)nc2c(c1-c1ccc(Cl)cc1)C(=O)CC(C)(C)C2,-1.24
19,O=C(c1ccc(CNc2c(NC3CCCCC3)c(=O)c2=O)cc1)N1CCc2ccccc21,-0.164
20,COC(=O)C(C)Sc1nnc(Cc2cc(=O)[nH]c(=O)[nH]2)n1-c1ccc(OC)cc1 (stereo not drawn),0.194
21,C1CCCC(N2CCNCC2)CC1,0.33
22,COC(=O)c1sccc1NC(=O)CSc1ccccc1NS(=O)(=O)c1ccc(Br)cc1,2.31

row,SMILES,z-score
1,CCC1CCCCN1c1cc(C)nc2cc(-c3cccc(C)c3)nn12 (stereo not drawn),-0.0418
2,COC(=O)C1=NN(C(=O)c2ccc(C)cc2)C(O)(c2ccc(Cl)cc2)C1 (stereo not drawn),8.48 (active)
3,CCC/C(O)=C1\C(=O)CCCC1=NCCCCCC(=O)O,0.156
4,Cc1ccc(-c2nnn(CC(=O)N(c3ccccc3)C(C(=O)NC(C)(C)C)c3cccs3)n2)o1 (stereo not drawn),-0.243
5,CCOC(=O)C1CCCN(C(=O)c2ccccc2SCCOC)C1 (stereo not drawn),0.188
6,COc1ccc(/C=C2\C(=O)N(c3c(Cl)cc(Cl)cc3Cl)N=C2NC(=O)c2cccc([N+](=O)[O-])c2)cc1,-0.0535
7,N#C/C(=N\Nc1ccc(Cl)cc1)C(=N)N1CCCCC1,0.186
8,COc1ccc(CCNC(=O)c2cc(-c3ccccc3)on2)cc1OC,0.914
9,Cc1ccc(N=Nc2c(N)[nH]n3c(=O)c4c(nc23)CCCC4)cc1,-0.696
10,CN1CCN(C(=O)c2ccccc2N(Cc2ccccc2)S(=O)(=O)c2ccccc2)CC1,-0.185
11,Cc1ccc(CN=C2Nc3ccccc3CS2)cc1,-0.225
12,O=C(N/N=C\c1ccc(Cl)cc1Cl)c1sccc1-n1cccc1,-0.203
13,N#CCSc1nnc2ccc3ccccc3n12,-0.272
14,O=C(c1ccccc1-c1ccccc1)N1CCN(c2ccccn2)CC1,-0.0481
15,O=C1/C(=C/c2ccccc2)Nc2ccccc21,-0.773
16,Cc1ccc(N=Nc2ccc(O)c3ncccc23)cc1,2.05
17,COC(=O)c1cn(-c2ccc(Cl)cc2)c(=O)c2ccccc12,-0.29
18,CC1=CC(c2ccccc2)n2nc(N3C(=O)C4CC=CCC4C3=O)nc2N1 (stereo not drawn),-0.783
19,CCc1nc(C)ccc1OC(=O)C12CC3CC(CC(C3)C1)C2,0.238
20,CCOC(=O)c1c(CNCCN(CC)CC)n(C)c2cc(Br)c(OC)cc12,3.02 (active)
21,CCN1CCCC1CNC(=O)C(=O)Nc1cccc(OC)c1 (stereo not drawn),2.04
22,CCOC(=O)Cn1c(=O)oc2cc(S(=O)(=O)NCCCc3ccccc3)ccc21,3.36 (active)

row,SMILES,z-score
1,O=C(Nc1nnc(-c2cccs2)o1)c1cccc(Oc2ccccc2)c1,14 (active)
2,Cc1cccnc1NC(=O)C1CCCN(S(=O)(=O)c2ccc3c(c2)oc(=O)n3C)C1 (stereo not drawn),0.166
3,CCn1c(-c2csc3ccccc23)n[nH]c1=S,-0.273
4,CCC(=O)N1CCc2cc(S(=O)(=O)CCC(=O)NCCc3ccccc3)ccc21,-0.24
5,CCn1c(-c2cc(C3CC3)nc3ccccc23)n[nH]c1=S,-0.258
6,CC(C)(C)NC(=O)CN(C(=O)Cn1nnc(-c2ccc(Cl)cc2)n1)C1CCN(Cc2ccccc2)CC1,-0.128
7,Cc1sc2nc(C3CC3)nc(SCC(=O)N3CC(=O)Nc4ccccc43)c2c1C,3.69 (active)
8,CC(=O)N(Cc1ccc(F)cc1)C1=C(NCc2ccccc2)C(=O)c2ccccc2C1=O,2.03
9,CC(C)c1ccccc1N=C1SCCN1C1CCS(=O)(=O)C1 (stereo not drawn),0.193
10,Cc1ccc(C(=O)Nc2nc(-c3cccnc3)cs2)o1,-0.0733
11,Cc1ccc(O)c(C(=O)/C=C/c2ccc3c(c2)OCCCO3)c1,0.653
12,CCOC(=O)C1=C(C)Nc2nc3ccccc3n2C1c1ccccc1 (stereo not drawn),0.0404
13,O=C(NCC1CCCO1)c1ccc(CS(=O)(=O)c2c(Cl)cccc2Cl)o1 (stereo not drawn),-0.0453
14,Cc1cc(C(=O)N2CCN(c3ccccc3)CC2)no1,0.106
15,CCN(CC)S(=O)(=O)c1cccc(-c2nnc(SC(C)C(N)=O)n2CCc2ccccc2)c1 (stereo not drawn),-0.152
16,Cc1nn(-c2ccccc2)c2[nH]c(=O)c(CNCc3ccc4c(c3)OCO4)cc12,-0.638
17,O=C(Nc1ccccc1Br)C1CCC(=O)N1Cc1ccccc1Cl (stereo not drawn),0.19
18,CCOc1ccccc1C(=O)N(Cc1ccco1)C1CCS(=O)(=O)C1 (stereo not drawn),0.0514
19,COc1ccc(N(CC(=O)Nc2nccs2)S(=O)(=O)c2c(C)nn(C)c2C)cc1,0.0495
20,Cc1c(C(=O)O)[nH]c2c1C(=O)CC(c1ccccc1)C2 (stereo not drawn),-0.21
21,CC(C)OCC(O)CCc1n[nH]c(=S)n1-c1ccccc1 (stereo not drawn),-0.224
22,CC(C)NCCCOc1ccc(C(C)(C)c2ccccc2)cc1,0.192

row,SMILES,z-score
1,CCOc1ncccc1C(=O)OCC(=O)N1CC(=O)Nc2ccccc21,2.36
2,COc1cccc(NC(=O)CSc2nc(N)cc(N)n2)c1,3.37 (active)
3,O=C(NCCC1=CCCCC1)C(=O)NCc1ccccc1,-0.143
4,CCN(CC)CCn1c(NC(=O)c2ccc(Cl)cc2)nc2ccccc21,4.18 (active)
5,OCCNCCCCOc1ccc(F)cc1,0.17
6,O=C(COc1ccc(Cl)cc1Cl)Nc1noc2ccccc12,12.9 (active)
7,C=CCNc1nc(-c2ccccc2)c(C(=O)OCC)cc1C#N,-0.303
8,CN(C)S(=O)(=O)N(CC(=O)Nc1ccccc1F)c1ccccc1,0.148
9,Cc1cccc(N=C2NC(=O)/C(=C\c3cccs3)S2)c1,0.692
10,COc1cccc(-c2cc(C(=O)N3CCN(Cc4ccccc4)CC3)no2)c1,0.395
11,CCCCn1c(O)c(N=Nc2ccccn2)c2ccccc21,2.97
12,c1ccc(CN2CCOCC2)cc1,0.378
13,CC1CCCCN1C/C=C/c1ccccc1[N+](=O)[O-] (stereo not drawn),-0.203
14,CC1(C)CC(=O)C2=C(C1)NC(=O)CC2c1ccc(F)cc1 (stereo not drawn),-0.481
15,Cc1c(Cl)cccc1NC(=S)NC1CCN(Cc2ccccc2)CC1,-0.67
16,CCC/C(=N/NC(=O)c1csc(C)c1C)c1ccc(Cl)s1,5.92 (active)
17,CCc1cccc2c(C(=O)COC(=O)c3ccc(O)cc3)c[nH]c12,-0.12
18,Cc1ccc(C2CC2c2n[nH]c(=S)n2-c2ccc(Cl)cc2)cc1 (stereo not drawn),2.95
19,O=c1c(-c2ccco2)[n+]([O-])c2ccccc2n1OCc1ccccn1,-0.153
20,CC1CCCN(c2nc3ccccc3nc2C(C#N)S(=O)(=O)c2cccs2)C1 (stereo not drawn),-1.84
21,COc1ccccc1NC(=O)c1sc2nc(-c3ccco3)ccc2c1N,0.132
22,O=S1(=O)C=C(SCc2ccccc2)Nc2ccccc21,-0.11

row,SMILES,z-score
1,Cn1cc(-c2nc3ccccc3[nH]2)c2ccccc21,-1.41
2,CC/C(=N\NC(=S)Nc1cc(C)ccc1C)c1ccc(OC(F)F)cc1,3.47 (active)
3,CCN1CCN(C(=O)C2CCN(C(=O)c3cc4sccc4n3CC)CC2)CC1,2.56
4,COc1cc(OC)cc(-c2nnc(SCC(=O)N3CCCC3)o2)c1,-0.103
5,Cn1c(=O)oc2cc(S(=O)(=O)N3CCCC(C(=O)N4CC=C(c5ccccc5)CC4)C3)ccc21 (stereo not drawn),1.18
6,COc1cc(NC(=O)c2ccc(COCC(F)(F)F)cc2)cc(OC)c1OC,-0.608
7,COc1cccc(C(=O)NC(C)c2ccc(Br)cc2)c1 (stereo not drawn),-0.143
8,COc1ccccc1OCC(O)Cn1c(=N)n(Cc2ccccc2)c2ccccc21 (stereo not drawn),0.691
9,C/C(=N/Nc1ccc(F)cc1)c1ccc(Cl)s1,0.13
10,C=CCn1c(N)c(C(=O)NCC2CCCO2)sc1=S (stereo not drawn),0.129
11,O=C(NCCN1CCOCC1)c1cc(Sc2ccccc2Cl)nc2ccccc12,-1.39
12,O=C(NC(=S)NNC(=O)c1ccc(Cl)cc1Cl)c1cccnc1,-0.129
13,Cc1nc(NCCCO)c(C#N)c2c1COC(C)(C)C2,1.53
14,Cc1ccc2nc(NC(=O)c3ccc4ncsc4c3)sc2c1,0.195
15,Cc1cccc(NC(=O)CN2C(=O)N/C(=C/c3ccc(C)o3)C2=O)c1,0.0879
16,O=C(N1CCOCC1)C12CC3CC(C1)CC(C(=O)N1CCOCC1)(C3)C2,0.153
17,O=C(Nc1ccccc1Br)C(=O)N1CCCC1,-0.0281
18,Cc1ccc(C(=O)OCC(=O)Nc2sccc2C(N)=O)cc1NC(=O)c1ccco1,-0.747
19,O=C(Nc1ccc(S(=O)(=O)NCc2ccccc2)cc1)c1ccc(Br)o1,0.32
20,CCCn1c(N)c(C(=S)NC(=O)C2CC2)c(=O)n(C)c1=O,0.941
